Activity calls are given as the source filed them. Rule for the calls: active = hit-call score of the fitted dose curve at least 0.9, where 1 is the maximum; inactive = score below 0.9.
Key:
[1] = ATG_M_61_CIS: Attagene CIS-FACTORIAL HepG2 Assay for M61 Transcription Factor (Internal Marker) (AID 2282937); details: HepG2 Attagene CIS-FACTORIAL M61 internal marker reporter; actives raise or lower the signal
In short: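 Readout: fluorescent reporter mRNA fragments resolved by capillary electrophoresis after RT-PCR. Transiently transfected human HepG2 cells carried MRTU constructs reporting endogenous TF activity; 24 h chemical exposure; gain or loss of signal fitted relative to DMSO.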

[2] = ATG_EGR_CIS: Attagene CIS-FACTORIAL HepG2 Assay for human Early Growth Response 1 (EGR1) (AID 2282938); details: HepG2 Attagene CIS-FACTORIAL EGR reporter mRNA; actives raise or lower the signal
In short: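 Read-out: fluorescent reporter-mRNA fragments resolved by capillary electrophoresis after RT-PCR, 24 h post-dose in transiently transfected HepG2. Endogenous transcription-factor activity reported via cis-element-regulated reporter units; gain or loss fitted relative to DMSO.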

[3] = ATG_M_19_CIS: Attagene CIS-FACTORIAL HepG2 Assay for M19 Transcription Factor (Internal Marker) (AID 2282939); details: HepG2 Attagene CIS-FACTORIAL M19 internal marker reporter; actives raise or lower the signal
In short: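 Chemical-treated HepG2 (24 h) with MRTU constructs; reporter transcripts detected by fluorescent RT-PCR fragment analysis on capillary electrophoresis. Internal background marker, DMSO as baseline.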

[4] = ATG_Ets_CIS: Attagene CIS-FACTORIAL HepG2 Assay for human Erythroblast Transformation Specific (ETS) (AID 2282941); details: HepG2 ETS cis-reporter transcription, actives raise or lower the signal
In short: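 HepG2 cells transfected with multiple cis-regulated reporter units measuring endogenous ETS-driven transcription, 24 h after dosing. Reporter mRNA quantified by RT-PCR with capillary electrophoresis; bidirectional fit relative to DMSO.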

[5] = target: Hepatocyte nuclear factor 3-beta (Homo sapiens) (UniProt Q9Y261); assay: ATG_FoxA2_CIS: Attagene CIS-FACTORIAL HepG2 Assay for human Forkhead box A2 (FOXA2) (AID 2282942); details: HepG2 cis-reporter transcription factor activity, 24 h; actives raise or lower the signal
In short: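 Readout: fluorescent reporter transcripts resolved by capillary electrophoresis after RT-PCR. Transiently transfected HepG2, 24 h compound exposure, endogenous TF activity at cis promoter elements. Gain or loss of signal fitted relative to DMSO.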

[6] = ATG_FoxO_CIS: Attagene CIS-FACTORIAL HepG2 Assay for human Forkhead box O (FoxO) (AID 2282943); details: HepG2 Attagene cis-reporter, FoxO element, mRNA; actives raise or lower the signal
In short: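 Transfected HepG2 reporter cells exposed to test chemical for 24 h; reporter RNA measured by reverse transcription, PCR and fluorescent capillary electrophoresis; curves fitted for increases and decreases against DMSO.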

[7] = ATG_GATA_CIS: Attagene CIS-FACTORIAL HepG2 Assay for human GATA Binding Protein (AID 2282944); details: HepG2 GATA cis-element reporter, Attagene multiplex mRNA; actives raise or lower the signal
In short: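 Transfected cis-reporter HepG2 cells were treated with chemicals for 24 hours. Total RNA was then converted to cDNA, amplified with reporter-specific primers and analysed by fluorescent capillary electrophoresis, using DMSO-treated wells as baseline.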

[8] = ATG_GLI_CIS: Attagene CIS-FACTORIAL HepG2 Assay for human Zinc Finger Protein GLI1 (AID 2282945); details: HepG2, Attagene cis-factorial reporter mRNA, GLI element; actives raise or lower the signal
In short: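 Transiently transfected HepG2 cells report endogenous transcription factor activity via cis-element-driven reporter units. After 24 h compound exposure, reporter mRNA was measured by RT-PCR with capillary electrophoresis; bidirectional fitting against DMSO baseline.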

[9] = ATG_E_Box_CIS: Attagene CIS-FACTORIAL HepG2 Assay for human Enhancer Box (E-box) (AID 2282936); details: HepG2 E-box cis-reporter transcription, actives raise or lower the signal
In short: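 HepG2 cells transiently transfected with multiplexed cis-element reporter units, dosed 24 h; reporter mRNA quantified by RT-PCR, 6-FAM labelling, HpaI digestion and capillary electrophoresis. E-box (USF1) signal fitted bidirectionally vs DMSO.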

[10] = ATG_ERE_CIS: Attagene CIS-FACTORIAL HepG2 Assay for Estrogen Response Element (ERE) (AID 2282940); details: HepG2 ERE cis-reporter, Attagene RNA transcript; actives raise or lower the signal
In short: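 Human liver cells (HepG2) bearing transiently transfected, promoter-regulated reporter units were exposed 24 h. Reporter mRNA induction was detected by capillary electrophoresis of labelled RT-PCR products and fitted bidirectionally to DMSO.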

Measured: AC50

Hepatocyte nuclear factor 3-beta (Homo sapiens), sequence (Q9Y261 whole entry, looked up): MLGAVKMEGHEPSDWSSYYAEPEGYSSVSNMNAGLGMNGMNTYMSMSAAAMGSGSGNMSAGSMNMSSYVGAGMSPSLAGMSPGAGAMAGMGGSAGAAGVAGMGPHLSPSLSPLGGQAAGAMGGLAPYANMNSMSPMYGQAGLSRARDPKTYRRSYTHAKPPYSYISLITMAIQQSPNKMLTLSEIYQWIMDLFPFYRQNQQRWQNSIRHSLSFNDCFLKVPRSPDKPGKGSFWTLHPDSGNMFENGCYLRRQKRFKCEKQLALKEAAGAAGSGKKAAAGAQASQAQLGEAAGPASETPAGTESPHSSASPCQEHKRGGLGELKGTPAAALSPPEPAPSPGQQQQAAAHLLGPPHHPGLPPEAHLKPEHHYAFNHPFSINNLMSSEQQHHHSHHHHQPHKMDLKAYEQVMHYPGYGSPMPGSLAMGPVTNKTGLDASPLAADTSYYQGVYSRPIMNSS

Cc1cccc(N)c1N
active: [2] 106 µM | [4] 77.1 µM
not listed: [9] | [10]
inactive: all other assays above

CCC(C)c1ccc(O)cc1 (configuration not stated)
not listed: [7] | [10]
inactive: all other assays above

Brc1ccc(Oc2ccccc2)cc1
active: [10] 50.8 µM
not listed: [9]
inactive: all other assays above

CCN(CC)CCO
not listed: [6] | [7] | [10]
inactive: all other assays above

CS(=O)(=O)NC(=O)c1cc(Oc2ccc(C(F)(F)F)cc2Cl)ccc1[N+](=O)[O-]
not listed: [6] | [10]
inactive: all other assays above

Nc1ccc(Cc2ccc(N)cc2)cc1
not listed: [6] | [7] | [10]
inactive: all other assays above

Nc1ccc(N=Nc2ccccc2)cc1
active: [2] 50.6 µM | [10] 27 µM
not listed: [6] | [9]
inactive: all other assays above

O=C(O)C1C2CCC(O2)C1C(=O)O (configuration not stated)
active: [8] 100 µM
not listed: [6] | [10]
inactive: all other assays above

[Cl-].[Cl-].[Hg+2]
not listed: [6] | [7] | [10]
inactive: all other assays above

Cn1cc(-c2ccccc2)c(=O)c(-c2cccc(C(F)(F)F)c2)c1
not listed: [9]
inactive: all other assays above

CN(C)[C@@H]1C(=O)C(C(N)=O)=C(O)[C@@]2(O)C(=O)C3=C(O)c4c(O)cccc4[C@@](C)(O)[C@H]3C[C@@H]12
not listed: [6] | [7] | [10]
inactive: all other assays above

c1ccc2c(c1)-c1cccc3cccc-2c13
active: [3] 0.00801 µM
not listed: [6] | [10]
inactive: all other assays above

Oc1ccc2ccc3cccc4ccc1c2c34
not listed: [7] | [10]
inactive: all other assays above

O=C(Oc1ccc(Br)cc1)N1CCN2CCC1CC2
not listed: [9]
inactive: all other assays above

CCC12COCN1COC2
not listed: [9]
inactive: all other assays above

CCCCCCCCOC(=O)c1ccc(C(=O)OCCCCCCCC)c(C(=O)OCCCCCCCC)c1
active: [8] 26.3 µM
not listed: [6] | [10]
inactive: all other assays above

Cc1ccc(N)c(N)c1
active: [2] 28.3 µM
not listed: [6] | [10]
inactive: all other assays above

O=[N+]([O-])c1ccc(Oc2ccc(Cl)cc2Cl)cc1
active: [2] 28.3 µM
not listed: [6] | [9] | [10]
inactive: all other assays above

COP(=S)(OC)SCN1C(=O)c2ccccc2C1=O
not listed: [9] | [10]
inactive: all other assays above

Oc1ccccc1Cl
inactive: [1] | [2] | [3] | [4] | [5] | [8]

c1ccc(N=Nc2ccccc2)cc1
not listed: [6] | [9] | [10]
inactive: all other assays above

CCOC(=O)[C@]1(c2ccccc2)Oc2ccccc2[C@@H]1N
active: [2] 33 µM | [6] 49.5 µM | [8] 59.5 µM
not listed: [9] | [10]
inactive: all other assays above

Cc1ccc(N=C=O)cc1N=C=O
not listed: [6] | [9] | [10]
inactive: all other assays above

CC(C)(C)OOC(=O)c1ccccc1
not listed: [6] | [9] | [10]
inactive: all other assays above

c1ccc(NNc2ccccc2)cc1
not listed: [7] | [9] | [10]
inactive: all other assays above

CC(C)(O)c1cnn2c(-c3ccc(F)c(-c4c(F)cccc4C#N)c3)cnc2n1
active: [2] 2.13 µM
not listed: [9] | [10]
inactive: all other assays above

OCCCl
not listed: [7] | [9] | [10]
inactive: all other assays above

ClCCOCCCl
not listed: [6] | [9] | [10]
inactive: all other assays above

COC(=O)c1ccccc1N
not listed: [7] | [9] | [10]
inactive: all other assays above

Clc1ccc(Cl)c(Cl)c1
inactive: [1] | [2] | [3] | [4] | [5] | [8]

CC(C)(C)OOC(C)(C)CCC(C)(C)OOC(C)(C)C
not listed: [7] | [9] | [10]
inactive: all other assays above

CN(C)C(=O)Nc1ccc(Cl)cc1
not listed: [7] | [9] | [10]
inactive: all other assays above

N#CC(Br)(Br)C(N)=O
not listed: [7] | [9] | [10]
inactive: all other assays above

Cc1ccc(N)cc1
not listed: [7] | [9] | [10]
inactive: all other assays above

CN(C)c1ccc(C(=O)c2ccc(N(C)C)cc2)cc1
not listed: [7] | [9] | [10]
inactive: all other assays above

C=CCc1ccc2c(c1)OCO2
inactive: [1] | [2] | [3] | [4] | [5] | [8]

c1ccc(C2CO2)cc1 (configuration not stated)
not listed: [6] | [9] | [10]
inactive: all other assays above

Nc1cc(Cl)cc(C(=O)O)c1Cl
not listed: [9] | [10]
inactive: all other assays above

Cc1cc(N=Nc2ccccc2C)ccc1N
active: [2] 21.6 µM | [5] 15.7 µM
not listed: [9] | [10]
inactive: all other assays above

CC(C)(C)C(O)(CCc1ccc(Cl)cc1)Cn1cncn1 (configuration not stated)
inactive: [1] | [2] | [3] | [4] | [5] | [8]

Nc1ccc(Cl)cc1N
active: [2] 28.2 µM
not listed: [7] | [9] | [10]
inactive: all other assays above

O=C(N[C@H](c1ccccc1)[C@@H]1CN2CCC1CC2)c1c(Cl)ccc(C(F)(F)F)c1Cl
not listed: [9] | [10]
inactive: all other assays above

CCCSC(=O)N(CCC)CCC
inactive: [1] | [2] | [3] | [4] | [5] | [8]

c1ccc2c(c1)oc1ccccc12
not listed: [6] | [9] | [10]
inactive: all other assays above

O=Cc1ccco1
inactive: [1] | [2] | [3] | [4] | [5] | [8]

Source: PubChem BioAssay (EPA / NIEHS)
